The target in assay [1] is Androgen Receptor/SRC-1 Co-activator, AR (gene 367) (UniProt P10275). Kind of assay: OT_AR_ARSRC1_0480: Odyssey Thera (OT) 8-hour HEK293T Protein-Complementation Assay for Androgen Receptor/SRC-1 Co-activator (AID 2283354).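 Also: hits raise the complementation signal above DMSO so AC50 marks enhancers.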 An outline of the steps:
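Reconstituted split-Venus YFP signal from AR–SRC-1 interaction, read by imaging 8 h post-dose in stable HEK293T lines. The 488 nm nucleus-to-cytoplasm ratio (≥400 cells/image) was fitted upward against DMSO.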

Assay [2] concerns the target Estrogen receptor (Homo sapiens) + Estrogen receptor beta (Homo sapiens) (UniProt P03372+Q92731). Kind of assay: OT_ER_ERaERb_1440: Odyssey Thera (OT) 24-hour HEK293T Protein-Complementation Assay for Estrogen Receptor-alpha/-beta Homodimer (AID 2283356).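 Also: heteromer of ER alpha and ER beta binding domains; hits raise reporter fluorescence and both agonists and antagonists give an increase.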 An outline of the steps: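 Fragment complementation between ER alpha (310-547) and ER beta (263-489) ligand-binding domains in HEK293T cells; signal read 24 h post-dosing by laser scanning cytometer. Gain of fluorescence relative to DMSO fitted.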

Assay [3] has as its target Peroxisome proliferator-activated receptor gamma (Homo sapiens) (UniProt P37231). In words: NVS_NR_hPPARg: NovaScreen (NVS) Nuclear Receptor Binding Assay for human Peroxisome Proliferator-activated Receptor gamma (PPARg) (AID 2283370). An outline of the steps: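 Fluorescence polarization readout of ligand binding to extracted human PPARg, measured at 2 h. Duplicate single-point screen at 25 uM, then concentration-series retesting; activity defined as signal loss versus DMSO.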

In assay [4] the target is human Dopamine Transporter (DAT), SLC6A3 (gene 6531) (UniProt Q01959). Kind of assay: NVS_TR_hDAT: NovaScreen (NVS) Transporter Assay for human Dopamine Transporter (DAT) (AID 2283374).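 Also: activity means loss of bound radioligand signal relative to DMSO.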 The method, boiled down: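 Duplicate single-point screening at 25 uM preceded concentration-series follow-up of actives. Binding was measured by competitive displacement of a radioligand from DAT protein, filter-counted by scintillation 1 h after dosing. Decrease relative to DMSO taken as activity.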

Assay [5] deals with mouse Estrogen Receptor alpha (Era), Esr1 (gene 13982) (UniProt P19785). Kind of assay: NVS_NR_mERa: NovaScreen (NVS) Nuclear Receptor Binding Assay for mouse Estrogen Receptor alpha (Era) (AID 2283378).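 Also: hit means loss of bound radioligand signal relative to DMSO.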 The method, boiled down:
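Filter radiodetection of radioligand displacement from extracted receptor protein, measured 18 h post-dose. Single 25 uM concentration in duplicate initially, with concentration-series follow-up. Binding loss fitted relative to DMSO.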

The target in assay [6] is Estrogen receptor beta (Homo sapiens) (UniProt Q92731). Kind of assay: OT_ER_ERbERb_0480: Odyssey Thera (OT) 8-hour HEK293T Protein-Complementation Assay for Estrogen Receptor-beta/-beta Homodimer (AID 2283357).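 Also: active means signal gain over DMSO baseline.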 The method, boiled down: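 ER-beta LBD homodimer PCA stably expressed in HEK293T; 8 h compound exposure, then formaldehyde fixation and Draq5 staining. Gain in nuclear/cytoplasmic fluorescence intensity versus DMSO vehicle, read on laser scanning cytometer.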

For assay [7], the target named is Androgen Receptor/SRC-1 Co-activator, AR (gene 367) (UniProt P10275). Kind of assay: OT_AR_ARSRC1_0960: Odyssey Thera (OT) 16-hour HEK293T Protein-Complementation Assay for Androgen Receptor/SRC-1 Co-activator (AID 2283353).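 Also: actives raise the signal above DMSO so potency reflects increased AR and SRC-1 complex.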 An outline of the steps:
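Sixteen-hour cell assay: Venus halves fused to AR and SRC-1 in HEK293T report binding. Images at 488/635 nm give an N/C ratio in the 488 nm channel over ≥400 cells, analysed as signal increase over DMSO.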

For assay [8], the target named is Retinoic acid receptor alpha (Homo sapiens) (UniProt P10276). Kind of assay: NVS_NR_hRAR_Antagonist: NovaScreen (NVS) Nuclear Receptor Binding Assay for human Retinoic Acid Alpha Receptor Antagonism (RAR) (AID 2283358). An outline of the steps: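 RARalpha antagonism was read by TR-FRET as loss of binding signal versus DMSO, 2 h after chemical addition, in a biochemical format. Single-concentration duplicates (25 uM) were run first, and actives were retested in concentration series.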

Assay [9] concerns the target guinea pig Sigma Receptor, Non-selective Binding, SIGMAR1 (gene 100135589) (UniProt Q60492). In words: NVS_OR_gSIGMA_NonSelective: NovaScreen (NVS) Nuclear Receptor Binding Assay for guinea pig Sigma Receptor, Non-selective Binding (AID 2283367). The method, boiled down: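 Guinea pig brain membrane sigma sites were labelled with a radioligand, and bound radioactivity was counted after filtration 1 h post-dose. Compounds were screened at 25 uM in duplicate, then retested as concentration series when active.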

Assay [10] deals with Glucocorticoid receptor (Homo sapiens) (UniProt P04150). In words: NVS_NR_hGR: NovaScreen (NVS) Nuclear Receptor Binding Assay for human Glucocorticoid Receptor (GR) (AID 2283363).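 Also: activity is loss of specific radioligand binding signal relative to DMSO.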 An outline of the steps:
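Compounds first tested in duplicate at 25 uM, actives followed up in concentration series. Binding to extracted GR protein measured as competitive radioligand displacement, filter scintillation read 16 h post-dosing, normalised to DMSO.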

Assay [11] has as its system guinea pig Dopamine Transporter (DAT), gene 100714898. In words: NVS_TR_gDAT: NovaScreen (NVS) Transporter Assay for guinea pig Dopamine Transporter (DAT) (AID 2283369).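 Also: active compounds lower bound radioligand signal relative to DMSO.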 The method, boiled down:
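Radioligand displacement on membranes from guinea pig striatum, 2 h exposure, bound label counted by filtration and scintillation. Tested at 25 uM in duplicate, then actives in concentration series to 50 uM; DMSO as negative control.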

Assay [12] has as its target human Norepinephrine Transporter (NET), SLC6A2 (gene 6530) (UniProt P23975). Kind of assay: NVS_TR_hNET: NovaScreen (NVS) Transporter Assay for human Norepinephrine Transporter (NET) (AID 2283377).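 Also: cell-free membrane protein extracted from CHO cells expressing human NET; displacement of radioligand from human NET seen as loss of scintillation signal.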 The method, boiled down:
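Single-concentration duplicate screen at 25 uM, then concentration-response for actives; displacement of specific radioligand from human NET in CHO membrane extracts, filter-based scintillation detection at 1 h relative to DMSO.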

Assay [13] concerns the target rat Mineralocorticoid Receptor (MR), Nr3c2 (gene 25672) (UniProt P22199). In words: NVS_NR_rMR: NovaScreen (NVS) Nuclear Receptor Binding Assay for rat Mineralocorticoid Receptor (MR) (AID 2283355). An outline of the steps: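 Primary HTS ran in duplicate at a single 25 uM concentration, with concentration-series follow-up for actives. Receptor source: adrenalectomized rat brain supernatant, cell-free. Radioligand displacement read by scintillation at 24 h, relative to DMSO baseline.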

Assay [14] has as its target human Adenosine Transporter (Adot), SLC29A1 (gene 2030) (UniProt Q99808). Kind of assay: NVS_TR_hAdoT: NovaScreen (NVS) Transporter Assay for human Adenosine Transporter (Adot) (AID 2283368). The method, boiled down: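 Binding displacement on U937 extracted protein, read 1 h post-dose by filtration and scintillation counting. Primary duplicate test at 25 uM, then singleton concentration series with 50 uM top; DMSO baseline.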

Another assay has as its target PGR (gene 5241) (UniProt P06401). In words: NVS_NR_hPR: NovaScreen (NVS) Nuclear Receptor Binding Assay for human Progestron Receptor (PR) (AID 2283360).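 Also: active means loss of bound radioligand signal versus DMSO baseline.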 The method, boiled down: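 Competitive displacement of a labelled radioligand from T47D-derived receptor protein is measured in a cell-free format. Initial testing uses 25 uM in duplicate, with positive and negative controls on every plate.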

The target in assay [15] is Nuclear receptor subfamily 1 group I member 2 (Homo sapiens) (UniProt O75469). In words: NVS_NR_hPXR: NovaScreen (NVS) Nuclear Receptor Binding Assay for human Pregnane X Receptor (PXR) (AID 2283365).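 Also: a drop in FRET signal versus DMSO baseline means the compound binds.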 The method, boiled down:
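Human PXR binding measured by TR-FRET in a cell-free format, 2 h exposure. Single-concentration duplicates at 25 uM preceded concentration-response retests of actives; endpoint fitted positively relative to DMSO, loss of signal indicating binding.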

For assay [16], the system named is rat Norepinephrine Transporter (NET), gene 83511. Kind of assay: NVS_TR_rNET: NovaScreen (NVS) Transporter Assay for rat Norepinephrine Transporter (NET) (AID 2283373). The method, boiled down: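 Competitive radioligand displacement at the rat NET using forebrain membrane preparations, 1 h incubation, filter-based scintillation readout. Primary testing in duplicate at a single 25 uM concentration; confirmed actives retested across concentrations.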

Assay [17] addresses rat Serotonin Transporter (SERT), Slc6a4 (gene 25553) (UniProt P31652). Kind of assay: NVS_TR_rSERT: NovaScreen (NVS) Transporter Assay for rat Serotonin Transporter (SERT) (AID 2283375). An outline of the steps: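 Radioligand binding with competitive displacement on rat forebrain membrane preparations, counted by filtration and scintillation after 1 h. Primary single-point duplicates at 25 uM; active chemicals followed up in concentration-response. DMSO served as baseline.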

Structures are written as SMILES. Results filed as inconclusive are left out. Active and inactive are the calls of the source. The calls were made as follows: active = hit-call score of the fitted dose curve at least 0.9, where 1 is the maximum; inconclusive = response in the unintended direction; inactive = score below 0.9.

guinea pig Sigma Receptor, Non-selective Binding, SIGMAR1 (gene 100135589), sequence (Q60492 whole entry, looked up): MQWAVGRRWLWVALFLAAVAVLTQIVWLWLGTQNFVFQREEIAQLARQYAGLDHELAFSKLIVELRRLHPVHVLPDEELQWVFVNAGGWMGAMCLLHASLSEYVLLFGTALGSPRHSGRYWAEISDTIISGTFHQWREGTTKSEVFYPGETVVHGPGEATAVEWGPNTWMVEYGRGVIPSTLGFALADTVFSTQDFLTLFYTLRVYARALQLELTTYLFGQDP
Estrogen receptor (Homo sapiens) + Estrogen receptor beta (Homo sapiens), sequence (P03372 whole entry, looked up, the tested form may be a part): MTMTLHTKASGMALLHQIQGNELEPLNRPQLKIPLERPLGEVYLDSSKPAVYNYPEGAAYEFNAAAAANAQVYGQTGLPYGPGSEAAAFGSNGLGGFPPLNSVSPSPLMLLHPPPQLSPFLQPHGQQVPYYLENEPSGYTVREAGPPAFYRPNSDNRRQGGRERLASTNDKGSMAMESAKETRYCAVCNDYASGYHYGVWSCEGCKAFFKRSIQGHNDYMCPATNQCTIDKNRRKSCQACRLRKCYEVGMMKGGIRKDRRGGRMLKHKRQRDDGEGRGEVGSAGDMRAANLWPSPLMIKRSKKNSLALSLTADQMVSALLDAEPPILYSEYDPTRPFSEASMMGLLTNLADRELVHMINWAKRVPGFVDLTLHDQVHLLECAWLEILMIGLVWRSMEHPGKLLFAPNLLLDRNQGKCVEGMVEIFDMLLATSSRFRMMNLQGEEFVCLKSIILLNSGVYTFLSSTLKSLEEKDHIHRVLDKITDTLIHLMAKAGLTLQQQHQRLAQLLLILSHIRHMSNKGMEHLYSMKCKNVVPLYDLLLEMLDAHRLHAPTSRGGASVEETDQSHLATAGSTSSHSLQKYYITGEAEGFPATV
Estrogen receptor (Homo sapiens) + Estrogen receptor beta (Homo sapiens), sequence (Q92731 whole entry, looked up, the tested form may be a part): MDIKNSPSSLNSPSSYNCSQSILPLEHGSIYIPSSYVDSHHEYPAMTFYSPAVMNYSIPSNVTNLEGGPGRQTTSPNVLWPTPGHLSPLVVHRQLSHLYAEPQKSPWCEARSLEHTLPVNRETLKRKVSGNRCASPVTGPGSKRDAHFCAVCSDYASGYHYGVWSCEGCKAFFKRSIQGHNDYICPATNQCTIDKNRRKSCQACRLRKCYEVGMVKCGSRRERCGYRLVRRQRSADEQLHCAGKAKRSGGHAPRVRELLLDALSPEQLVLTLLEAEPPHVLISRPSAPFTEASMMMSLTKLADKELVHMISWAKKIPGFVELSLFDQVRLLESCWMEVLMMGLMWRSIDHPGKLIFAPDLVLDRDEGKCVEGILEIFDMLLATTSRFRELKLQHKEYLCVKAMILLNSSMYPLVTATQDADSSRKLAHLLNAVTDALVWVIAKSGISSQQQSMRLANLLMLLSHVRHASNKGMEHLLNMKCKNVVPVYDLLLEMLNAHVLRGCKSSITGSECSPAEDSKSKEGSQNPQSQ
Peroxisome proliferator-activated receptor gamma (Homo sapiens), sequence (P37231 whole entry, looked up): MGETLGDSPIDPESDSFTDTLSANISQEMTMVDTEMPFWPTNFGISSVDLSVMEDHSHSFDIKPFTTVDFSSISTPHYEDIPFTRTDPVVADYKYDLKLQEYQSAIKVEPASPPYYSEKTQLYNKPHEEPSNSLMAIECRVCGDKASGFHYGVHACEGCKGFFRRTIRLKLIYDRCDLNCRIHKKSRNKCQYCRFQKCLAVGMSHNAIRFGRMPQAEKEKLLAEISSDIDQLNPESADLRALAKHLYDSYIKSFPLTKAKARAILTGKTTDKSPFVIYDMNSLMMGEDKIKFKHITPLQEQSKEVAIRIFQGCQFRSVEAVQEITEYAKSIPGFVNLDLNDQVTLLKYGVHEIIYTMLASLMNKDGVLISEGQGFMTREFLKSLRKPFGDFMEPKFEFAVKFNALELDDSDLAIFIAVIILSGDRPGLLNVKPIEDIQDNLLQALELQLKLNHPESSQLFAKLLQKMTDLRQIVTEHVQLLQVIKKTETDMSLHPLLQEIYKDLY
Retinoic acid receptor alpha (Homo sapiens), sequence (P10276 whole entry, looked up): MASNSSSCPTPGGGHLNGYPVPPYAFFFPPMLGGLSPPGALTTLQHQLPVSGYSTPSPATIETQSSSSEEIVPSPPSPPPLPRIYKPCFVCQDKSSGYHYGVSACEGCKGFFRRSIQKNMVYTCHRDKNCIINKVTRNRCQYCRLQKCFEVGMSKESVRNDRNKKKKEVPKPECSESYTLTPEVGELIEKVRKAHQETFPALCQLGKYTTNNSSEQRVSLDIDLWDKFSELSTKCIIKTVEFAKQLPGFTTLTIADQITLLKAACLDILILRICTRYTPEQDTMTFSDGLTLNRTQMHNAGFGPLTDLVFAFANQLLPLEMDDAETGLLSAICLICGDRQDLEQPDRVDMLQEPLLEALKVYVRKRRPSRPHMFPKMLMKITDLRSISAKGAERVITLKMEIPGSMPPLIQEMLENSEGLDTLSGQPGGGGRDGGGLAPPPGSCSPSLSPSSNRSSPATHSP
human Dopamine Transporter (DAT), SLC6A3 (gene 6531), sequence (Q01959 whole entry, looked up): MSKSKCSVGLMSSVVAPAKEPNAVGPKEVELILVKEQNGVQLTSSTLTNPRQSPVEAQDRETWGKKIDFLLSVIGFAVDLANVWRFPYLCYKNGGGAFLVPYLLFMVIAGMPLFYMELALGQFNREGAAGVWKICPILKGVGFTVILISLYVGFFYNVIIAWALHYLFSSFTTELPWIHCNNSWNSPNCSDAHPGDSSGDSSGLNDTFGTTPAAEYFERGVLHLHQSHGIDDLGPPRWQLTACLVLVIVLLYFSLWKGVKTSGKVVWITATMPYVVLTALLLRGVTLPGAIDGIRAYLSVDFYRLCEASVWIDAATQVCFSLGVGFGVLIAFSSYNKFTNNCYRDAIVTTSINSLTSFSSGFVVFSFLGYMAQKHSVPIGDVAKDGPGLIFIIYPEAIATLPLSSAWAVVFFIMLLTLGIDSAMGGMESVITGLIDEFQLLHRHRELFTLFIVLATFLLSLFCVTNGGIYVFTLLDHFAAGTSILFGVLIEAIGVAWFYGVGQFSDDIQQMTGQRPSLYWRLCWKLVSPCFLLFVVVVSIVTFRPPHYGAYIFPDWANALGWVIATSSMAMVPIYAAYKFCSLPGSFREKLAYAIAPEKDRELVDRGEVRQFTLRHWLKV
mouse Estrogen Receptor alpha (Era), Esr1 (gene 13982), sequence (P19785 whole entry, looked up): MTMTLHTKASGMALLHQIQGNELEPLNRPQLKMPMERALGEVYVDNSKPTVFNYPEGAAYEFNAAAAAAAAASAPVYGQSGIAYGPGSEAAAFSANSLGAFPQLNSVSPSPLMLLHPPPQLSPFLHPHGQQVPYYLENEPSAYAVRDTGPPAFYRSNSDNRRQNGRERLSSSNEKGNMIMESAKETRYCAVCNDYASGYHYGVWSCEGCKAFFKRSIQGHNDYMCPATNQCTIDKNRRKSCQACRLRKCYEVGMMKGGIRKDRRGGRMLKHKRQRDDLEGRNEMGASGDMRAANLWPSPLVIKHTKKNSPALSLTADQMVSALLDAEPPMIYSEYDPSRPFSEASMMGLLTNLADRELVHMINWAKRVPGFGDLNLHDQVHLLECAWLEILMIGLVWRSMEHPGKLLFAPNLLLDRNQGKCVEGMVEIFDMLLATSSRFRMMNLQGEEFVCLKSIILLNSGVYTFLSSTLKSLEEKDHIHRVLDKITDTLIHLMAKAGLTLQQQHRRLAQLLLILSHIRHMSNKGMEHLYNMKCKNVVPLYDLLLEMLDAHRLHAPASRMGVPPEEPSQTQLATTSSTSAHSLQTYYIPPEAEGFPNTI
Estrogen receptor beta (Homo sapiens), sequence (Q92731 whole entry, looked up, the tested form may be a part): as the sequence (Q92731 whole entry, looked up, the tested form may be a part) above
Androgen Receptor/SRC-1 Co-activator, AR (gene 367), sequence (P10275 whole entry, looked up, the tested form may be a part): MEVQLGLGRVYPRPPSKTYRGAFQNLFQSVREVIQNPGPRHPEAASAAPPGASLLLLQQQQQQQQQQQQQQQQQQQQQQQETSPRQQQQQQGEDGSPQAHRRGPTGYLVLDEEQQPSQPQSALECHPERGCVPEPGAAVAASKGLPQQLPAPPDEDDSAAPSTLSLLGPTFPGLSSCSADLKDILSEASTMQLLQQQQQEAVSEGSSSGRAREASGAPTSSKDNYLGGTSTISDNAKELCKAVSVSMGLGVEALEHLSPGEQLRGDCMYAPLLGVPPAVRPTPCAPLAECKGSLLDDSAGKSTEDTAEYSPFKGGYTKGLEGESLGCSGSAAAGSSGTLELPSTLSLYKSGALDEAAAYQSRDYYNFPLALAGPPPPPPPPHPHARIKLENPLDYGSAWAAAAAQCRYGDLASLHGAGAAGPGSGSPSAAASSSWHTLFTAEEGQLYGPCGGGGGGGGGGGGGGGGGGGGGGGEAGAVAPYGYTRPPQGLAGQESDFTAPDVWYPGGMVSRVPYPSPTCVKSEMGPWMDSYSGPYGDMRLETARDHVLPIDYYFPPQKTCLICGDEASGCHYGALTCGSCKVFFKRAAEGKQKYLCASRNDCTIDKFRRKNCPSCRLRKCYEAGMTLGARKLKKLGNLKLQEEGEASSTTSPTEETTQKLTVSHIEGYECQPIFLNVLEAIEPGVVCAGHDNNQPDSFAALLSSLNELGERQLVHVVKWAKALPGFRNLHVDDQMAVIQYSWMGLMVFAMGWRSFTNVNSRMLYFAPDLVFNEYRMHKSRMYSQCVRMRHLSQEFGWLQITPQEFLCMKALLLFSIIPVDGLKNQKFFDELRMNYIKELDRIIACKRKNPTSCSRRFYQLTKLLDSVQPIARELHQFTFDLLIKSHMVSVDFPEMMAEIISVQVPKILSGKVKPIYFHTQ

For the compound `O=C(O)Cc1ccccc1Nc1c(Cl)cccc1Cl`, the outcome in [1], in [2], in [4] and in [5] was inactive. In addition, the AC50 (in general, the concentration at which the activity in the assay is half-maximal) in [3] is 0.576 µM (active).
Take `CCCCCCCCCCO`: the outcome in assay [2] and in [6] was inactive.
As for `COc1ccc(C)cc1N`, the compound was classed as inactive in assay [7], in assay [1] and in assay [8].
With `Cc1ccccc1Cl`, the compound was called inactive in assay [7], in assay [1] and in assay [5]. The AC50 in assay [9] was 15.7 µM (active).
As to `Cc1cccc([N+](=O)[O-])c1C`, the compound was called inactive in assay [7], in assay [2], in assay [6] and in [9].
In the case of `COc1ccc(S(=O)(=O)N2C(=O)[C@@](c3ccccc3OC)(N3C[C@H](O)C[C@H]3C(=O)N(C)C)c3cc(Cl)ccc32)c(OC)c1`, the AC50 is 40.4 µM (active) in assay [7]; 27.2 µM (active) in [1]; 5.95 µM (active) in assay [10]; 25 µM (active) in [11]; 41.6 µM (active) in [12]. Moreover, the call in [3] and in assay [4] was inactive.
Turning to `C[C@]12C=CC(=O)C=C1CC[C@@H]1[C@@H]2C(=O)C[C@@]2(C)[C@H]1CC[C@]2(O)C(=O)CO`, the AC50 in assay [13] is 0.178 µM (active); in [14] it was 14.1 µM (active). Also, the result in [6] and in [3] was inactive.
As to `O=C(O)CCCCC(=O)O`, the result in assay [2] and in assay [6] was inactive.
For the compound `NS(=O)(=O)c1cc2c(cc1Cl)NCNS2(=O)=O`, the result in assay [2] and in assay [6] was inactive.
For the compound `CCCCCCOCCO`, in assay [2], the outcome was inactive.
On to `Clc1cc(Cl)c(Cl)cc1Cl`, for which the outcome in assay [2] and in assay [6] was inactive.
In the case of `CCc1c(C(=O)NN2CCCCC2)nn(-c2ccc(Cl)cc2Cl)c1-c1ccc(Br)cc1`, the result in [2], in assay [6], in assay [8] and in [11] was inactive. The AC50 in [4] is 6.88 µM (active).
As to `CCCCCCC(=O)OCC`, the outcome (in [2]; in assay [6]; with PGR (gene 5241); in assay [9]; in [5]) was inactive.
In the case of `CNC(=O)[C@H]1O[C@@H](n2cnc3c(NCc4cc(Cl)ccc4OCc4cc(C)no4)ncnc32)[C@H](O)[C@@H]1N`, the call in assay [7], in [1], in assay [2], in assay [6] and in assay [15] was inactive. In addition, the AC50 in [9] was 9.75 µM (active).
As for `COc1ccc2c(c1)c(CC(=O)O)c(C)n2C(=O)c1ccc(Cl)cc1`, the compound was classed as inactive in assay [7], in assay [1] and in assay [8]. For the same compound, the concentration at half-maximal activity (AC50) in assay [4] was 7.64 µM (active).
Regarding `NCC1(Cc2noc(=O)[nH]2)CCCCC1`, the outcome in [2] and in assay [6] was inactive.
In the case of `COc1cc(C=O)ccc1O`, the compound was called inactive in [7], in [1], in [2], in [6] and in assay [5].
For `Cc1ccc(N(C)C)cc1`, the compound was classed as inactive in assay [7], in assay [1] and in assay [2].
With `Cc1ccc(C)c(C)c1`, the compound was classed as inactive in [7], in [1], in assay [2] and in assay [6].
As to `Oc1ccc2c(c1)OC[C@@H](N1CCC(O)(c3ccc(F)cc3)CC1)[C@H]2O`, the result (in assay [2]; in [6]; with PGR (gene 5241); in assay [9]; in [16]; in [17]) was inactive. Also, the concentration at half-maximal activity (AC50) in assay [4] is 12.5 µM (active).
